# Legend:
# Assay in all cases: DAPPL (digital affinity profiling via proximity ligation, sequencing); 10 mM Tris-HCl pH 7.5, 50 mM NaCl, 1 mM DTT, 4% glycerol, room temperature, 30 min; GST-TFs on glutathione beads, 16-mer random dsDNA library, 0.1% formaldehyde crosslink after washing; high values mean tight binding
# [1] = biological target: T1, FEV (Homo sapiens, UniProt Q99581 1-238); conditions: protein: recombinant; tags: N-terminal GST; dsDNA, one strand shown
# T1 sequence: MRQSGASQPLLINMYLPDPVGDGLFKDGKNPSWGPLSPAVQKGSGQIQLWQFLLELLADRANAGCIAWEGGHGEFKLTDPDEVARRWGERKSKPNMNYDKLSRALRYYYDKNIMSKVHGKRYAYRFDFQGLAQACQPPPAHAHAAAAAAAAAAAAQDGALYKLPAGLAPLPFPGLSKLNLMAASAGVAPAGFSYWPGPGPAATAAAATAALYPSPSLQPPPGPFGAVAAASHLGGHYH
# In short: (§1)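 In yeast, human transcription factors were expressed with a GST fusion, then pulled down on glutathione beads and given DNA barcodes. Pooled with a tag-only sample, they were exposed to 200 nmole of a 16-mer random double-stranded DNA library (Tris/NaCl/DTT/glycerol buffer, room temperature, 30 min), washed, crosslinked with 0.1% formaldehyde, proximity-ligated using BsaI/T4 ligase for 1 h at 37 °C, PCR-amplified and read on an Illumina NextSeq500. Each hexamer's frequency of reads for a factor, divided by the matching frequency for the tag-only sample, gives the binding signal.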
# [2] = biological target: ETV5 (Homo sapiens, UniProt P41161 1-510); conditions: protein: recombinant; tags: N-terminal GST; dsDNA, one strand shown
# In short: as §1
# [3] = biological target: HSF1 (Homo sapiens, UniProt Q00613 1-529); conditions: protein: recombinant; tags: N-terminal GST; chain copies: 3; dsDNA, one strand shown
# In short: as §1
# [4] = biological target: T2, SPIC (Homo sapiens, UniProt Q8N5J4 1-248); conditions: protein: recombinant; tags: N-terminal GST; dsDNA, one strand shown
# T2 sequence: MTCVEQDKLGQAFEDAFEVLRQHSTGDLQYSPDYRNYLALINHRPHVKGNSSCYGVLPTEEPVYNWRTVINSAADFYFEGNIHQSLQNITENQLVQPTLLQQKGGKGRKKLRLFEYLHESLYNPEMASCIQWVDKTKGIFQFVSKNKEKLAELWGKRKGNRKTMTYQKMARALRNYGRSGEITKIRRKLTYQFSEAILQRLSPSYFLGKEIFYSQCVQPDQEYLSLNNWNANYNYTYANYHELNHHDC
# In short: as §1
# [5] = biological target: ELF4 (Homo sapiens, UniProt Q99607 1-663); conditions: protein: recombinant; tags: N-terminal GST; dsDNA, one strand shown
# In short: as §1
# [6] = biological target: T3, ELK4 (Homo sapiens, UniProt P28324-2 1-405); conditions: protein: recombinant; tags: N-terminal GST; dsDNA, one strand shown
# T3 sequence: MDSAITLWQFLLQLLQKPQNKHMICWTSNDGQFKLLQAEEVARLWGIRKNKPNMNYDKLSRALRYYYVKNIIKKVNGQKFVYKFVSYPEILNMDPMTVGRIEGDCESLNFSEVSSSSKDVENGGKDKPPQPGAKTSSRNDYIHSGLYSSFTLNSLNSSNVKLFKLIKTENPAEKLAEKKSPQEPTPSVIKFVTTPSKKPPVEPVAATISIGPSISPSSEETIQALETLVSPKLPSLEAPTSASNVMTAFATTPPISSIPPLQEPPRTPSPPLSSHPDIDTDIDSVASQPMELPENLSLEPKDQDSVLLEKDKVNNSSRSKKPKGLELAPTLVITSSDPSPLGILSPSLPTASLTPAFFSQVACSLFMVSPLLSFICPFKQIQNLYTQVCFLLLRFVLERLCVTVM
# In short: as §1
# [7] = biological target: T4, ETV2 (Homo sapiens, UniProt O00321 1-342); conditions: protein: recombinant; tags: N-terminal GST; dsDNA, one strand shown
# T4 sequence: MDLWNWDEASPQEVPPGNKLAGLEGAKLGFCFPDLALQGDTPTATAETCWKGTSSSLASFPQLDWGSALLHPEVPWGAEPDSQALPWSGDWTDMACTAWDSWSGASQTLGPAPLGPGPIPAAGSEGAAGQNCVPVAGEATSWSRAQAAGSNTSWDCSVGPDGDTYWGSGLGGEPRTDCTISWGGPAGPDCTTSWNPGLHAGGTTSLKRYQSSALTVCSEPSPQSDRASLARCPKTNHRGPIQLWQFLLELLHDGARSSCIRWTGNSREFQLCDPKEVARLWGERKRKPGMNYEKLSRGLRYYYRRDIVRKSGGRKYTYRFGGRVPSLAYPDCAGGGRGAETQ
# In short: as §1
# [8] = biological target: T5, ELF3 (Homo sapiens, UniProt P78545 1-371); conditions: protein: recombinant; tags: N-terminal GST; dsDNA, one strand shown
# T5 sequence: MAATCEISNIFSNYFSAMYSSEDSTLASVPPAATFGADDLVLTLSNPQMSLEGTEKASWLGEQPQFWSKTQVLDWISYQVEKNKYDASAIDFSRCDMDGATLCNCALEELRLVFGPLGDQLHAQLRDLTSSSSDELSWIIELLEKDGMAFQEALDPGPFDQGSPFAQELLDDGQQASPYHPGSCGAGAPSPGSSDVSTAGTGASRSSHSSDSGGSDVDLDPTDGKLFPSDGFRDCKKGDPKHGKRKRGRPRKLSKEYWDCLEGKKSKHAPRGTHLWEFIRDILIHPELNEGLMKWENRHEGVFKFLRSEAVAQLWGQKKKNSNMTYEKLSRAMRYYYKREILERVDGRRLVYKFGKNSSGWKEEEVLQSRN
# In short: as §1
# [9] = biological target: CRX (Homo sapiens, UniProt O43186 1-299); conditions: protein: recombinant; tags: N-terminal GST; dsDNA, one strand shown
# In short: as §1
# [10] = biological target: ETV1 (Homo sapiens, UniProt P50549 1-477); conditions: protein: recombinant; tags: N-terminal GST; dsDNA, one strand shown
# In short: as §1
# [11] = biological target: T6, ERF (Homo sapiens, UniProt P50548 1-548); conditions: protein: recombinant; tags: N-terminal GST; dsDNA, one strand shown
# T6 sequence: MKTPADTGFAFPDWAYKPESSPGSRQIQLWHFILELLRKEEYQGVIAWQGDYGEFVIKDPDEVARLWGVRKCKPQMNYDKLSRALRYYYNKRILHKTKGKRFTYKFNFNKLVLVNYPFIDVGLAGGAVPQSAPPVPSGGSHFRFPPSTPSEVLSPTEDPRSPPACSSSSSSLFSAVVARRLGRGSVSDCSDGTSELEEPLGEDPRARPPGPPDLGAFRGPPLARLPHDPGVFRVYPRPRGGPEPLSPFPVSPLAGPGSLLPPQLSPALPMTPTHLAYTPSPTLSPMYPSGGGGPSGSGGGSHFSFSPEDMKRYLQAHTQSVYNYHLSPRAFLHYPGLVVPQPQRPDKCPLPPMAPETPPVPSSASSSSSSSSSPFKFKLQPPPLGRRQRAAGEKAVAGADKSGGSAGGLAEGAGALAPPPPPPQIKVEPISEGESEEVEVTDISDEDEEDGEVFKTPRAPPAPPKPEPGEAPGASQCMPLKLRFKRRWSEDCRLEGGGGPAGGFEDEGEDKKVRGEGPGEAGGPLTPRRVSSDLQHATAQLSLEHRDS
# In short: as §1
# [12] = biological target: T7, ETV3L (Homo sapiens, UniProt Q6ZN32 1-361); conditions: protein: recombinant; tags: N-terminal GST; dsDNA, one strand shown
# T7 sequence: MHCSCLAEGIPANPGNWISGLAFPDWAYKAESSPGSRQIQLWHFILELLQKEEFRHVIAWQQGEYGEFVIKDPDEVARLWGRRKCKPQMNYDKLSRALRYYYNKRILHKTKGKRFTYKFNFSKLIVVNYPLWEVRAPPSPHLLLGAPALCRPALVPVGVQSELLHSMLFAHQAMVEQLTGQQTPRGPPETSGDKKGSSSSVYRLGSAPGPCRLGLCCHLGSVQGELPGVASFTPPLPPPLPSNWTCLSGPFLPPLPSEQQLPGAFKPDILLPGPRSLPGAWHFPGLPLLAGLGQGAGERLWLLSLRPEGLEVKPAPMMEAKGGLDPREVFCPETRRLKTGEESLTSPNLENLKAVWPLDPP
# In short: as §1
# [13] = biological target: T8, ETS2 (Homo sapiens, UniProt P15036 1-469); conditions: protein: recombinant; tags: N-terminal GST; dsDNA, one strand shown
# T8 sequence: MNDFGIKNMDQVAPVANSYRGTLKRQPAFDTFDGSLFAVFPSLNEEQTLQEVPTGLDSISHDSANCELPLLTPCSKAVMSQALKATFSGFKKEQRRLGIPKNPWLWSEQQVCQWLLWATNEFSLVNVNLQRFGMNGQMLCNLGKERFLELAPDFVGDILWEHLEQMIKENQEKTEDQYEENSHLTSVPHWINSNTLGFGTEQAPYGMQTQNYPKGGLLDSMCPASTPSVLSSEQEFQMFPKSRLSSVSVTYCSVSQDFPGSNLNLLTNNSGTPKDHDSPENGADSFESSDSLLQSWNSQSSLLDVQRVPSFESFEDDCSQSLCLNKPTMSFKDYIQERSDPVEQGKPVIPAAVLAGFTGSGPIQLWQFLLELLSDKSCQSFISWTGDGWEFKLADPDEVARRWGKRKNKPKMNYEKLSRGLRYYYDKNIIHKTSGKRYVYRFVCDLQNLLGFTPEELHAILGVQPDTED
# In short: as §1
# [14] = biological target: T9, SPDEF (Homo sapiens, UniProt O95238 1-335); conditions: protein: recombinant; tags: N-terminal GST; dsDNA, one strand shown
# T9 sequence: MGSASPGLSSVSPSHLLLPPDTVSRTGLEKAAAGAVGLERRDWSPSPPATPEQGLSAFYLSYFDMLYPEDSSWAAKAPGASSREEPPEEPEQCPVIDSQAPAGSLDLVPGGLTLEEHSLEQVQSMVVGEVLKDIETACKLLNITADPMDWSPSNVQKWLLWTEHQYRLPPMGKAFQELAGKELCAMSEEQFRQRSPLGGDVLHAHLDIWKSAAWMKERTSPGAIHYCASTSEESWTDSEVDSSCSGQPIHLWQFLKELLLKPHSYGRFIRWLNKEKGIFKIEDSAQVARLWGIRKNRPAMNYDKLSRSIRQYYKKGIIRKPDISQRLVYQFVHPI
# In short: as §1
# [15] = biological target: T10, ETV7 (Homo sapiens, UniProt Q9Y603 1-341); conditions: protein: recombinant; tags: N-terminal GST; dsDNA, one strand shown
# T10 sequence: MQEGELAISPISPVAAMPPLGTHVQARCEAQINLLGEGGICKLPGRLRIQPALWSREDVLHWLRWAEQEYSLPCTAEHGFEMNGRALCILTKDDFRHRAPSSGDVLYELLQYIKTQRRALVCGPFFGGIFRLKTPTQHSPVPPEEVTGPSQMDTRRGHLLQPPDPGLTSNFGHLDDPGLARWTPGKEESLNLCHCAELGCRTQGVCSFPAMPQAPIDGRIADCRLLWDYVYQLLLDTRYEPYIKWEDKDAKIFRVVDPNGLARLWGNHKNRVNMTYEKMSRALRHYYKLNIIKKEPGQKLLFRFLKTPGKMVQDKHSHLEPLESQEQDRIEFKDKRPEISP
# In short: as §1
# [16] = biological target: T11, ELF5 (Homo sapiens, UniProt Q9UKW6-2 1-255); conditions: protein: recombinant; tags: N-terminal GST; dsDNA, one strand shown
# T11 sequence: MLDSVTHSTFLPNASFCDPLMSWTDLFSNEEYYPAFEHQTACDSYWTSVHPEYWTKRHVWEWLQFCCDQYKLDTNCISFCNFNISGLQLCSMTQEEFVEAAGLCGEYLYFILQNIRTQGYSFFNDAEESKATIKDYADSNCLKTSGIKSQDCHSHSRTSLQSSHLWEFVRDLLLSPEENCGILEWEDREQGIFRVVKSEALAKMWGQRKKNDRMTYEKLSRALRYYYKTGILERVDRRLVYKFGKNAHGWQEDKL
# In short: as §1
# [17] = biological target: T12, ETV3 (Homo sapiens, UniProt P41162-2 1-143); conditions: protein: recombinant; tags: N-terminal GST; dsDNA, one strand shown
# T12 sequence: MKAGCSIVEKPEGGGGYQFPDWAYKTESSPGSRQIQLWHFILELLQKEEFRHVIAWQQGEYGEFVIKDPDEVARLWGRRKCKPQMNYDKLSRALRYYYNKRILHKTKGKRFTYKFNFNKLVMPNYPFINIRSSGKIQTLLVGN
# In short: as §1
# [18] = biological target: ETV6 (Homo sapiens, UniProt P41212 1-452); conditions: protein: recombinant; tags: N-terminal GST; dsDNA, one strand shown
# In short: as §1
# Chain of CRX (O43186 whole entry): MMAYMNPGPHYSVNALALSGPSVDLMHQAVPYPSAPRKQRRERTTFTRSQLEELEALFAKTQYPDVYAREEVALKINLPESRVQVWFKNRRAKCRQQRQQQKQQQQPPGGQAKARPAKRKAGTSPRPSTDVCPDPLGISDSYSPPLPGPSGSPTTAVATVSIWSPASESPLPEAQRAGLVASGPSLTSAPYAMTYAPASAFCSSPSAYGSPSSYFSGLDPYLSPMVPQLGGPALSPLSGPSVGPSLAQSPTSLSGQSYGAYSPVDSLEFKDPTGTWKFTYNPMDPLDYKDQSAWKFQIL
# Chain of ETV1 (P50549 whole entry): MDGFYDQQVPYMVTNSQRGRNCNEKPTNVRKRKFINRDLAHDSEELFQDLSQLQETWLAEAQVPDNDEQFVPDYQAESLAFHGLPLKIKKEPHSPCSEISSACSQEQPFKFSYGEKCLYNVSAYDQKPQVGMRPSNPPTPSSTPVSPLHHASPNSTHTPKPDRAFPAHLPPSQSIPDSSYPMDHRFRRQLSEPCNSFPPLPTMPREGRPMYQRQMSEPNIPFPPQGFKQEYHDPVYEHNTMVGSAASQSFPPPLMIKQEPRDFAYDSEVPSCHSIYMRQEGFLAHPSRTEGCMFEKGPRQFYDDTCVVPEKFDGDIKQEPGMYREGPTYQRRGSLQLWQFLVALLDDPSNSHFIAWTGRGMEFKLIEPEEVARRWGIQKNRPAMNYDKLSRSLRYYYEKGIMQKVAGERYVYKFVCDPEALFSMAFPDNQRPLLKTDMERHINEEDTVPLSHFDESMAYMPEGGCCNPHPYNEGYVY
# Chain of HSF1 (Q00613 whole entry): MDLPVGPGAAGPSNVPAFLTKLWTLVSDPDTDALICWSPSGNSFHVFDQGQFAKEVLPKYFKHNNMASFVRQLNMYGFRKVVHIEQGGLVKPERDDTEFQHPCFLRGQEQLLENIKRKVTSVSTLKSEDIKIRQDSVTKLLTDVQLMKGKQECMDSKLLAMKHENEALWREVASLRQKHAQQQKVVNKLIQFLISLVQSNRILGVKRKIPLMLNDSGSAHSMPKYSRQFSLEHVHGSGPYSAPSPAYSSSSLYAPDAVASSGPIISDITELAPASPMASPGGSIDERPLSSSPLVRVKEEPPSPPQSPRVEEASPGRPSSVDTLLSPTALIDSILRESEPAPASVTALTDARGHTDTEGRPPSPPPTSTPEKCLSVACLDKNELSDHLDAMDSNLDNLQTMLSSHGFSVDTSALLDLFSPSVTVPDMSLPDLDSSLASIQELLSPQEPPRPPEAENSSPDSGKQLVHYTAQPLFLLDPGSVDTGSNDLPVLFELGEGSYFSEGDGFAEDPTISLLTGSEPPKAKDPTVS
# Chain of ETV6 (P41212 whole entry): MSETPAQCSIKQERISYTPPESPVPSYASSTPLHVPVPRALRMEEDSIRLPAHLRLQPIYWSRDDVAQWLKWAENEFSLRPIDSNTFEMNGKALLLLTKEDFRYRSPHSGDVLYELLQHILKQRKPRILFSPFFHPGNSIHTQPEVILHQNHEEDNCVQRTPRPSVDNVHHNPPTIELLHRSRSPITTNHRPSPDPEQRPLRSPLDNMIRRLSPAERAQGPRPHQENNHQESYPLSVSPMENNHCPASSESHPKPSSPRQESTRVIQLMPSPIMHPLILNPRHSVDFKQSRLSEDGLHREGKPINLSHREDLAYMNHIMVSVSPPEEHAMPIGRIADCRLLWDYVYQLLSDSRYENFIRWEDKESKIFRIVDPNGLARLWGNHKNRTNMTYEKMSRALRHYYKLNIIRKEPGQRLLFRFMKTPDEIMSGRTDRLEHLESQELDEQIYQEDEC
# Chain of ETV5 (P41161 whole entry): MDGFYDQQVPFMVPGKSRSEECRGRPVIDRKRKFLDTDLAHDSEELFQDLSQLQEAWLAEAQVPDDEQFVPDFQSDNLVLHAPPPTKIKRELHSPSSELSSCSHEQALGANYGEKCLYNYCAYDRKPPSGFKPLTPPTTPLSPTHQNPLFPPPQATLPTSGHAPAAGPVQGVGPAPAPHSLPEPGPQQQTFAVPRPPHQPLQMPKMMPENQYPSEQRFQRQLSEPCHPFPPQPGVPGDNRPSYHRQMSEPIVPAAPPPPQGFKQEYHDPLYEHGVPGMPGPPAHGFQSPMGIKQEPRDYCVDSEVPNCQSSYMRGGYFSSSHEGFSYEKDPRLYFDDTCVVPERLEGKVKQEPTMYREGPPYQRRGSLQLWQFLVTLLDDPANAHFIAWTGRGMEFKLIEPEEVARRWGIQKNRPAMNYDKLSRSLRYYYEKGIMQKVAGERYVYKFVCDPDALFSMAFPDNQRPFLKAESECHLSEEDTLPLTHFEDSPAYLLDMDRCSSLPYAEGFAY
# Chain of ELF4 (Q99607 whole entry): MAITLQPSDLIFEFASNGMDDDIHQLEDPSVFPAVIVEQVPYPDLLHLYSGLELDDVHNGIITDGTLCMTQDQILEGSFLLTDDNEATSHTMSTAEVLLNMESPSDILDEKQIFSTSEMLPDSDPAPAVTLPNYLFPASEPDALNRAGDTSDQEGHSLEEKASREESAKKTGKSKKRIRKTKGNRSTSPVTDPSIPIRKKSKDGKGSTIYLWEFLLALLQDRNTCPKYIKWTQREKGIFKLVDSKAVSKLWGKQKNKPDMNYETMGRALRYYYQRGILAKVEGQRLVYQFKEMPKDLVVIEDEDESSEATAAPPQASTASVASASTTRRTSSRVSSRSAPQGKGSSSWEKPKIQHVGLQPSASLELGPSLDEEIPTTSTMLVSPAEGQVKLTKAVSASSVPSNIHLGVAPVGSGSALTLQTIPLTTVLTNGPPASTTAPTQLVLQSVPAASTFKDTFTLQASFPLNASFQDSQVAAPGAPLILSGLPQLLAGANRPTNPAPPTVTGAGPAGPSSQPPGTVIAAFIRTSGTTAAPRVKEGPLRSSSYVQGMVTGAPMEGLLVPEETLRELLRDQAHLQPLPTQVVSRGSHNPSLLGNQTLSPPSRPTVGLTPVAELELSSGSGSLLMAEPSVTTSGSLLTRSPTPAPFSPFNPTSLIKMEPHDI
sequence,measurement,setting,value
ATTACG,binding signal,[1],"1.16 fold enrichment (6-mer frequency, TF over GST control)"
same,binding signal,[2],"1.26 fold enrichment (6-mer frequency, TF over GST control)"
same,binding signal,[3],"1.54 fold enrichment (6-mer frequency, TF over GST control)"
same,binding signal,[4],"1.02 fold enrichment (6-mer frequency, TF over GST control)"
same,binding signal,[5],"1.14 fold enrichment (6-mer frequency, TF over GST control)"
same,binding signal,[6],"1.28 fold enrichment (6-mer frequency, TF over GST control)"
same,binding signal,[7],"1.17 fold enrichment (6-mer frequency, TF over GST control)"
same,binding signal,[8],"1.14 fold enrichment (6-mer frequency, TF over GST control)"
same,binding signal,[9],"2.19 fold enrichment (6-mer frequency, TF over GST control)"
same,binding signal,[10],"1.26 fold enrichment (6-mer frequency, TF over GST control)"
same,binding signal,[11],"1.15 fold enrichment (6-mer frequency, TF over GST control)"
same,binding signal,[12],"1.15 fold enrichment (6-mer frequency, TF over GST control)"
same,binding signal,[13],"1.29 fold enrichment (6-mer frequency, TF over GST control)"
same,binding signal,[14],"1.21 fold enrichment (6-mer frequency, TF over GST control)"
same,binding signal,[15],"1.12 fold enrichment (6-mer frequency, TF over GST control)"
same,binding signal,[16],"1.12 fold enrichment (6-mer frequency, TF over GST control)"
same,binding signal,[17],"1.22 fold enrichment (6-mer frequency, TF over GST control)"
same,binding signal,[18],"1.23 fold enrichment (6-mer frequency, TF over GST control)"
